# Measured values as given in publication PMC7862700, “An all-to-all approach to the identification of sequence-specific readers for epigenetic DNA modifications on cytosine”.
# What was measured:
# Experiment in all cases: DAPPL (digital affinity profiling via proximity ligation, sequencing); 10 mM Tris-HCl pH 7.5, 50 mM NaCl, 1 mM DTT, 4% glycerol, room temperature, 30 min; GST-TFs on glutathione beads, 16-mer random dsDNA library, 0.1% formaldehyde crosslink after washing; high values mean tight binding
# Settings in all cases: protein: recombinant; tags: N-terminal GST; dsDNA, one strand shown
# FLI1 = biological target: T1, FLI1 (Homo sapiens, UniProt Q01543 1-452)
# T1 sequence: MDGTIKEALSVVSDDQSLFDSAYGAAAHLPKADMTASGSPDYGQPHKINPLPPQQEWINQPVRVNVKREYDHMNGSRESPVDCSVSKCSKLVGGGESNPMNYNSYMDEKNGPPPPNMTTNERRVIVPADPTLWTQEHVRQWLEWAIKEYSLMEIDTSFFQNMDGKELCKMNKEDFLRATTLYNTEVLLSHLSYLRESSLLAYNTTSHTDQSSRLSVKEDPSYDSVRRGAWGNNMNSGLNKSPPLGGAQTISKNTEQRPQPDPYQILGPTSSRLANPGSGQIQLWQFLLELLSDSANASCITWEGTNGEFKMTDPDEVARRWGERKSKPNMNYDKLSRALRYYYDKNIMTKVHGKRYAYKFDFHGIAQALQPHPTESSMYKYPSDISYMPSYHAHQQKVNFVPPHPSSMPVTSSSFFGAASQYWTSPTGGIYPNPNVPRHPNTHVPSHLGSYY
# Method in brief: (§1)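 Pools of DNA-barcoded human transcription factors, expressed in yeast as GST fusions on glutathione beads and combined with a tag-only sample, were incubated with 200 nmole of a 16-mer random double-stranded DNA library. Incubation took 30 min at room temperature in Tris/NaCl/DTT/glycerol buffer and was followed by washing, 0.1% formaldehyde crosslinking, proximity ligation (BsaI/T4 ligase, 1 h, 37 °C), PCR amplification and sequencing on an Illumina NextSeq500. Binding signal is the ratio of a hexamer's read frequency for a factor to its frequency for the tag-only sample.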
# ELK1 = biological target: T2, ELK1 (Homo sapiens, UniProt P19419 1-428)
# T2 sequence: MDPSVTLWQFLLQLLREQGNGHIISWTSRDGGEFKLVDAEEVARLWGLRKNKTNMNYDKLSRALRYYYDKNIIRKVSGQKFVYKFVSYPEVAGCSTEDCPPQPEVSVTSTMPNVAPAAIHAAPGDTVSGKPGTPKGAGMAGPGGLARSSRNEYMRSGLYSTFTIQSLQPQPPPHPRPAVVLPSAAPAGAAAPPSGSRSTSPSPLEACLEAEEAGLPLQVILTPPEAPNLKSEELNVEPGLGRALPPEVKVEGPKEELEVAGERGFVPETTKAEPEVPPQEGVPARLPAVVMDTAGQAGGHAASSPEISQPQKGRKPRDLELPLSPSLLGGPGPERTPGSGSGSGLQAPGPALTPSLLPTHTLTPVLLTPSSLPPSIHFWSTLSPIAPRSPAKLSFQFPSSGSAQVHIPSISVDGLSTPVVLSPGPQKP
# Method in brief: as §1
# GABPA = biological target: T3, GABPA (Homo sapiens, UniProt Q06546 1-454)
# T3 sequence: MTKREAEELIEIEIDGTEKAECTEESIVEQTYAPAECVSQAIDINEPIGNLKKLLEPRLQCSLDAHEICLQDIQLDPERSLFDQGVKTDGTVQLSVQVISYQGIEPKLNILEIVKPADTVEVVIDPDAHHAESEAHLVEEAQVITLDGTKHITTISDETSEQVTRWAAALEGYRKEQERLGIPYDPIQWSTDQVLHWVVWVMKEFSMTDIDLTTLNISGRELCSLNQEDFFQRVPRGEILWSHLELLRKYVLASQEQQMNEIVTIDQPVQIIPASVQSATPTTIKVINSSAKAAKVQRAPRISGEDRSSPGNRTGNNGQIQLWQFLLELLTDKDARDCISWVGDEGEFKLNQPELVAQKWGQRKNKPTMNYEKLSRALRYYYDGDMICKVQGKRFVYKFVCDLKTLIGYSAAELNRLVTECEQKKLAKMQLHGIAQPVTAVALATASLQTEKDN
# Method in brief: as §1
# ERG = biological target: T4, ERG (Homo sapiens, UniProt P11308 1-479)
# T4 sequence: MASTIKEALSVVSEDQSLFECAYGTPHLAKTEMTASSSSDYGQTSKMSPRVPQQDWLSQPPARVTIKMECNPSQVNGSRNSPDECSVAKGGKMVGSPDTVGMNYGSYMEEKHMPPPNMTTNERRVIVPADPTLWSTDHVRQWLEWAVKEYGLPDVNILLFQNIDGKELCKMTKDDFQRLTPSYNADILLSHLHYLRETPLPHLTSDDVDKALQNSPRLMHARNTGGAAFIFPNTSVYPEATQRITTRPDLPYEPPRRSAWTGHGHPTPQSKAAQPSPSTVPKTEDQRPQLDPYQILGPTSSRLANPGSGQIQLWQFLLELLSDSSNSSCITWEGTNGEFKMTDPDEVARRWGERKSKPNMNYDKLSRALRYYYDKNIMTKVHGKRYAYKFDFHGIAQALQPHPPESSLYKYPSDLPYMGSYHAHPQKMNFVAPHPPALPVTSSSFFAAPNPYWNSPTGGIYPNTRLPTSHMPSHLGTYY
# Method in brief: as §1
# ELF1 = ELF1 (Homo sapiens, UniProt P32519 1-619)
# ELF1, sequence (P32519 whole entry): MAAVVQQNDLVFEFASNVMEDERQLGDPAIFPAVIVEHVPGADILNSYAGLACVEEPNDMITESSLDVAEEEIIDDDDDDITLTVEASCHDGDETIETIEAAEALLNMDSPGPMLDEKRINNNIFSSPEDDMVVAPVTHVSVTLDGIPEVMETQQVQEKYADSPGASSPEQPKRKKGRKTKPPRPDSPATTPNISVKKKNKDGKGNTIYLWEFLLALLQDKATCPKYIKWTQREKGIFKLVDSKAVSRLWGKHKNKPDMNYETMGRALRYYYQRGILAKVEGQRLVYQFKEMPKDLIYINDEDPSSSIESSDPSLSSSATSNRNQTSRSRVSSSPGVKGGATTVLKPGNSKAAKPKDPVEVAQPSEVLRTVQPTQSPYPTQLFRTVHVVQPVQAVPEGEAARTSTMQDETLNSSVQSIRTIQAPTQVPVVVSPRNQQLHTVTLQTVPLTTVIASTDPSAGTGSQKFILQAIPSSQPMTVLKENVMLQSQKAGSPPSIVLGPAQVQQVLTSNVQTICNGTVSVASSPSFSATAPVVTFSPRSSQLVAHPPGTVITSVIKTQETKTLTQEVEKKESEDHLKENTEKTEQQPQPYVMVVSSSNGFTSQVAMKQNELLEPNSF
# Method in brief: as §1
# EHF = biological target: T5, EHF (Homo sapiens, UniProt Q9NZC4 1-300)
# T5 sequence: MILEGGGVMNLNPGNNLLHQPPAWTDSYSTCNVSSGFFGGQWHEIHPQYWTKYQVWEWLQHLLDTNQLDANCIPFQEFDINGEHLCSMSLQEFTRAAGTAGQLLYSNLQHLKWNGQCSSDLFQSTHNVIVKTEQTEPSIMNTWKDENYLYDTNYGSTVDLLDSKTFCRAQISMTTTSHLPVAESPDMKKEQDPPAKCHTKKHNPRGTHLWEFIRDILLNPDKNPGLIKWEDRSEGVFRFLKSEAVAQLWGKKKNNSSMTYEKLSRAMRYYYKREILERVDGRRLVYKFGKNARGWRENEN
# Method in brief: as §1
# SPI1 = SPI1 (Homo sapiens, UniProt P17947 1-270)
# Method in brief: as §1
# SPIB = SPIB (Homo sapiens, UniProt Q01892 1-262)
# SPIB, sequence (Q01892 whole entry): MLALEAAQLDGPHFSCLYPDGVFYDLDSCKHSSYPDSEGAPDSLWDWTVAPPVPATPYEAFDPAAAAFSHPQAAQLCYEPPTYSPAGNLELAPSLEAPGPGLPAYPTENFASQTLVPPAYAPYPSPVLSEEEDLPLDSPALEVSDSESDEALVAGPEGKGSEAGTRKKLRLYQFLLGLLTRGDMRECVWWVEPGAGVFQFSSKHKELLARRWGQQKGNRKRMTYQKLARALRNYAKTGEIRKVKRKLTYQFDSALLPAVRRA
# Method in brief: as §1
# ELK3 = biological target: T6, ELK3 (Homo sapiens, UniProt P41970 1-407)
# T6 sequence: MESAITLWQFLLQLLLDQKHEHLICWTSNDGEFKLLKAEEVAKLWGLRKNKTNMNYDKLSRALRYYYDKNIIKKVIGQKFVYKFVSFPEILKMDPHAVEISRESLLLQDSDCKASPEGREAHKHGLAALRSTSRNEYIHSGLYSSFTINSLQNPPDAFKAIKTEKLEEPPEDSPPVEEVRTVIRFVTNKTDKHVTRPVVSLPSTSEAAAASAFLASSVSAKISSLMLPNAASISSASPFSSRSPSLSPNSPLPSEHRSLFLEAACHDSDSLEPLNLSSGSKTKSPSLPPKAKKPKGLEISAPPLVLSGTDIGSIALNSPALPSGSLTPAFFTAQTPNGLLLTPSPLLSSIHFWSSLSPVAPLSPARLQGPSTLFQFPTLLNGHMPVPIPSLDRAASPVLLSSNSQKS
# Method in brief: as §1
sequence,measurement,setting,value
TTTAAG,binding signal,FLI1,"1.3 fold enrichment (6-mer frequency, TF over GST control)"
same,binding signal,ELK1,"1.33 fold enrichment (6-mer frequency, TF over GST control)"
same,binding signal,GABPA,"1.38 fold enrichment (6-mer frequency, TF over GST control)"
same,binding signal,ERG,"1.33 fold enrichment (6-mer frequency, TF over GST control)"
same,binding signal,ELF1,"1.34 fold enrichment (6-mer frequency, TF over GST control)"
same,binding signal,EHF,"1.27 fold enrichment (6-mer frequency, TF over GST control)"
same,binding signal,SPI1,"1.42 fold enrichment (6-mer frequency, TF over GST control)"
same,binding signal,SPIB,"1.31 fold enrichment (6-mer frequency, TF over GST control)"
same,binding signal,ELK3,"1.46 fold enrichment (6-mer frequency, TF over GST control)"
